# Assay results: PubChem BioAssay (NCI)
# This is part of a sample that, as a whole, favours compounds with a hit. Of some 83,000 tested, about 20% had one in any assay.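 Assay: single dose, 48 h. Readout: percent growth (0 = no net growth; negative = cell death). Active: <10.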 Unmarked numbers belong to inactive results. Active and inactive are the calls of the source.
# System: SK-MEL-5 melanoma
# Test: NCI-60 one-dose screen, 48 h (100 = growth as untreated, 0 = no growth, -100 = all killed)
# Details: 10 µM unless noted
row,SMILES,growth
1,Cc1ccc2c(C(C[N+](=O)[O-])c3ccco3)c(-c3ccccc3)[nH]c2c1 (stereo unspecified),35.6%
2,NC(=O)c1cc(Br)ccc1NC(=O)/C=C/c1ccccc1,12.2%
3,O=C1c2cccc3cccc(c23)C(=O)N1CCCCN1CCN(CCCCOc2ccc(-c3nc4ccc(N5CCOCC5)cc4[nH]3)cc2)CC1,89.2%
4,Cc1cc(C)nc(SC2=C(Nc3cccc(Cl)c3)C(=O)N(Cc3ccccc3)C2=O)n1,50.1% [30 µM]
5,CN(C)C(=S)N=Nc1c(O)[nH]c2ccccc12,4.77% (active)
6,O=C1/C(=C/c2ccc3c(c2)OCO3)SC(=S)N1CCc1ccc(O)cc1,98.2%
7,N#Cc1cnn(-c2nc3c(Cl)cccc3s2)c1N,90.8%
8,Nc1ccn(-c2ccc(Br)cc2)c(=O)n1,119%
9,Cc1ccc(C2=NN3C(C2)c2cc(Br)ccc2OC32CCN(Cc3ccccc3)CC2)o1 (stereo unspecified),92.1%
10,COc1ccc(C(=O)COc2ccc(/C=C3\COc4ccc(OC)cc4C3=O)cc2)cc1,74.2%
11,CCN(CC)c1ccc(-c2cc(-c3cc(OC)c(OC)c(OC)c3)nc(N3CCOCC3)c2C#N)cc1,-83.3% (active)
12,Cn1cc(-c2nonc2-c2cn(C)c3ccc(F)cc23)c2ccccc21,24.1%
13,COc1ccc(C(=O)COc2cccc(/C=C3\CSc4ccccc4C3=O)c2)cc1,-75.8% (active)
14,CCn1c(Cc2ccccc2Nc2c(Cl)cccc2Cl)nnc1SCC(=O)NN1C(=O)/C(=C/c2cc(OC)c(O)c(OC)c2)SC1=S,26.1%
15,O=C1c2ccccc2C(=O)c2c(N=Nc3[nH]c(=S)[nH]c3O)cccc21,13.8%
16,C#CCOc1ccc2ncnc(N3CCC(NC(=O)CCl)CC3)c2c1,75% [8.25 µM]
17,Cc1cc2c3ccccc3ccc2[n+]2ccccc12,-44.8% (active)
18,Cc1ccc(/C=C2\SC(=S)N(CC(=O)NCCCN3CCOCC3)C2=O)cc1,97.1%
19,CC(=O)O[C@H]1[C@@H]2OC(=O)C(CSc3ccccc3)[C@@H]2C[C@H]2O[C@]2(C)CC/C=C(\C)CCC[C@@H]1C (stereo partly specified),47%

row,SMILES,growth
1,Cc1cc2nc(NC(=O)CN3CCN(CCN4C(=O)c5cccc6cccc(c56)C4=O)CC3)sc2cc1C,77%
2,CC(=O)Oc1ccc(Cl)cc1CN(C(C)=O)C1CCCCC1,101%
3,O=C(NCCN1CCOCC1)Nc1ccc(-c2cc3c(Nc4ccc(Oc5cccc(C(F)(F)F)c5)c(Cl)c4)ncnc3s2)cc1,-90.9% (active)
4,Cn1ccnc1C(=O)/C=C/c1ccccc1,15%
5,Brc1ccc(-c2csc(Nc3ccccn3)n2)cc1,75.5%
6,COc1ccc2c(c1)O/C(=C\c1cccc(OCC(=O)Nc3nc4c(s3)CCCC4)c1)C2=O,97.9%
7,C=CCSSC1N=CNc2nc[nH]c21 (stereo unspecified),60.7%
8,COc1ccc(S(=O)(=O)N2CCCCCC2)cc1NC(=O)c1[nH]c(C)c2c1CCCCC2=O,-43.8% (active)
9,Cc1ccc(C(SCC(N)C(=O)O)(c2ccccc2)c2ccc(C)cc2)cc1 (stereo unspecified),16.7%
10,O=C(O)c1ccc(NC(=O)c2ccc(-c3cccc([N+](=O)[O-])c3)o2)cc1,101%
11,CC1=CC(C)(C)Nc2ccc(Cc3ccc4c(c3)C(C)=CC(C)(C)N4)cc21,92.8%
12,COc1ccc(C2CC(c3ccc4ccccc4c3)=NN2/C=C2\SC(=S)N(NC(=O)Cc3ccccc3Nc3c(Cl)cccc3Cl)C2=O)cc1 (stereo unspecified),19.6%
13,Cn1c(NCCc2ccc(O)c(O)c2)nc2c1c(=O)n(Cc1ccc(Br)cc1)c(=O)n2C,57.6%
14,Cc1ccc2c(c1)C(=O)/C(=C/c1cccc(OCC(=O)c3ccc(Cl)cc3)c1)CS2,85.1%
15,COC(=O)c1ccc(NC(=O)c2ccc(-c3cccc([N+](=O)[O-])c3)o2)cc1,97.8%
16,COc1cc(C(=O)/C=C/c2cccnc2Nc2ccc(Cl)cc2)cc(OC)c1OC,-86.8% (active)
17,Cc1cc(C)nc(SC2=C(Nc3cc(Cl)ccc3O)C(=O)N(Cc3ccccc3)C2=O)n1,49% [30 µM]
18,CC(C)CSc1nc(N)nc2c1ncn2C1OC(CO)C(O)C1O (stereo unspecified),96.5%
19,O=C1NC(=Nc2ccc(O)cc2)S/C1=C\c1cccc(Cl)c1,70.6%

# System: UACC-62 melanoma
# Test: as above
# Details: 10 µM unless noted
row,SMILES,growth
1,Cc1ccc2c(C(C[N+](=O)[O-])c3ccco3)c(-c3ccccc3)[nH]c2c1 (stereo unspecified),35.1%
2,NC(=O)c1cc(Br)ccc1NC(=O)/C=C/c1ccccc1,43%
3,O=C1c2cccc3cccc(c23)C(=O)N1CCCCN1CCN(CCCCOc2ccc(-c3nc4ccc(N5CCOCC5)cc4[nH]3)cc2)CC1,92.8%
4,Cc1cc(C)nc(SC2=C(Nc3cccc(Cl)c3)C(=O)N(Cc3ccccc3)C2=O)n1,61.4% [30 µM]
5,CN(C)C(=S)N=Nc1c(O)[nH]c2ccccc12,-16.9% (active)
6,O=C1/C(=C/c2ccc3c(c2)OCO3)SC(=S)N1CCc1ccc(O)cc1,88%
7,N#Cc1cnn(-c2nc3c(Cl)cccc3s2)c1N,89.2%
8,Nc1ccn(-c2ccc(Br)cc2)c(=O)n1,106%
9,Cc1ccc(C2=NN3C(C2)c2cc(Br)ccc2OC32CCN(Cc3ccccc3)CC2)o1 (stereo unspecified),82.3%
10,COc1ccc(C(=O)COc2ccc(/C=C3\COc4ccc(OC)cc4C3=O)cc2)cc1,85.1%
11,CCN(CC)c1ccc(-c2cc(-c3cc(OC)c(OC)c(OC)c3)nc(N3CCOCC3)c2C#N)cc1,-58% (active)
12,Cn1cc(-c2nonc2-c2cn(C)c3ccc(F)cc23)c2ccccc21,30.4%
13,COc1ccc(C(=O)COc2cccc(/C=C3\CSc4ccccc4C3=O)c2)cc1,-72% (active)
14,CCn1c(Cc2ccccc2Nc2c(Cl)cccc2Cl)nnc1SCC(=O)NN1C(=O)/C(=C/c2cc(OC)c(O)c(OC)c2)SC1=S,33.2%
15,O=C1c2ccccc2C(=O)c2c(N=Nc3[nH]c(=S)[nH]c3O)cccc21,32.5%
16,C#CCOc1ccc2ncnc(N3CCC(NC(=O)CCl)CC3)c2c1,72.7% [8.25 µM]
17,Cc1cc2c3ccccc3ccc2[n+]2ccccc12,59.8%
18,Cc1ccc(/C=C2\SC(=S)N(CC(=O)NCCCN3CCOCC3)C2=O)cc1,99.7%
19,CC(=O)O[C@H]1[C@@H]2OC(=O)C(CSc3ccccc3)[C@@H]2C[C@H]2O[C@]2(C)CC/C=C(\C)CCC[C@@H]1C (stereo partly specified),38.3%

row,SMILES,growth
1,Cc1cc2nc(NC(=O)CN3CCN(CCN4C(=O)c5cccc6cccc(c56)C4=O)CC3)sc2cc1C,83.8%
2,CC(=O)Oc1ccc(Cl)cc1CN(C(C)=O)C1CCCCC1,86.8%
3,O=C(NCCN1CCOCC1)Nc1ccc(-c2cc3c(Nc4ccc(Oc5cccc(C(F)(F)F)c5)c(Cl)c4)ncnc3s2)cc1,-40.3% (active)
4,Cn1ccnc1C(=O)/C=C/c1ccccc1,43.1%
5,Brc1ccc(-c2csc(Nc3ccccn3)n2)cc1,75.5%
6,COc1ccc2c(c1)O/C(=C\c1cccc(OCC(=O)Nc3nc4c(s3)CCCC4)c1)C2=O,76.1%
7,C=CCSSC1N=CNc2nc[nH]c21 (stereo unspecified),16.8%
8,COc1ccc(S(=O)(=O)N2CCCCCC2)cc1NC(=O)c1[nH]c(C)c2c1CCCCC2=O,15.8%
9,Cc1ccc(C(SCC(N)C(=O)O)(c2ccccc2)c2ccc(C)cc2)cc1 (stereo unspecified),13.6%
10,O=C(O)c1ccc(NC(=O)c2ccc(-c3cccc([N+](=O)[O-])c3)o2)cc1,98.4%
11,CC1=CC(C)(C)Nc2ccc(Cc3ccc4c(c3)C(C)=CC(C)(C)N4)cc21,84.1%
12,COc1ccc(C2CC(c3ccc4ccccc4c3)=NN2/C=C2\SC(=S)N(NC(=O)Cc3ccccc3Nc3c(Cl)cccc3Cl)C2=O)cc1 (stereo unspecified),42.8%
13,Cn1c(NCCc2ccc(O)c(O)c2)nc2c1c(=O)n(Cc1ccc(Br)cc1)c(=O)n2C,82%
14,Cc1ccc2c(c1)C(=O)/C(=C/c1cccc(OCC(=O)c3ccc(Cl)cc3)c1)CS2,76.2%
15,COC(=O)c1ccc(NC(=O)c2ccc(-c3cccc([N+](=O)[O-])c3)o2)cc1,95.5%
16,COc1cc(C(=O)/C=C/c2cccnc2Nc2ccc(Cl)cc2)cc(OC)c1OC,-67% (active)
17,Cc1cc(C)nc(SC2=C(Nc3cc(Cl)ccc3O)C(=O)N(Cc3ccccc3)C2=O)n1,70.6% [30 µM]
18,CC(C)CSc1nc(N)nc2c1ncn2C1OC(CO)C(O)C1O (stereo unspecified),92.8%
19,O=C1NC(=Nc2ccc(O)cc2)S/C1=C\c1cccc(Cl)c1,80.9%
